This is a sample that favours compounds with a hit; in the whole collection about 12% have one here.
Sfp PPTase inh: Sfp phosphopantetheinyl transferase inhibition. Q9F4F7. Biochemical Sfp PPTase activity, qHTS. Potency, µM, for inactives: largest response in the series, negative = inhibition, usual class: inhibitors. 3.5% of 310,000 active;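 note: the enzyme is Sfp with the accession as filed and its product quenches rhodamine fluorescence; 0% = enzyme reaction without inhibitor and -100% = no enzyme wells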
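Fluorescence-quenching assay with 15 nM Sfp, 5 uM rhodamine-CoA and 12.5 uM BHQ-2-labelled ybbR peptide in pH 7.6 Hepes/MgCl2 buffer. Enzyme was pre-incubated with compound for 15 min at room temperature. Rate was taken from the 30-min fluorescence change (525/598 nm).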
BAZ2B inh: inhibitors of human BAZ2B bromodomain; AlphaScreen BAZ2B-H3K14Ac peptide displacement; Potency, µM (titrated, usually from 114 µM), for the others: top-dose activity change, negative = inhibition, most hits filed as inhibitors; 4.4% of 360,000 active; AID 504333; note: % is set by controls: 0 for no effect and ±100 for the full control effect; nearly all actives have a fitted effect of over 60% in size
Target sequence (Q9UIF8 whole entry, looked up): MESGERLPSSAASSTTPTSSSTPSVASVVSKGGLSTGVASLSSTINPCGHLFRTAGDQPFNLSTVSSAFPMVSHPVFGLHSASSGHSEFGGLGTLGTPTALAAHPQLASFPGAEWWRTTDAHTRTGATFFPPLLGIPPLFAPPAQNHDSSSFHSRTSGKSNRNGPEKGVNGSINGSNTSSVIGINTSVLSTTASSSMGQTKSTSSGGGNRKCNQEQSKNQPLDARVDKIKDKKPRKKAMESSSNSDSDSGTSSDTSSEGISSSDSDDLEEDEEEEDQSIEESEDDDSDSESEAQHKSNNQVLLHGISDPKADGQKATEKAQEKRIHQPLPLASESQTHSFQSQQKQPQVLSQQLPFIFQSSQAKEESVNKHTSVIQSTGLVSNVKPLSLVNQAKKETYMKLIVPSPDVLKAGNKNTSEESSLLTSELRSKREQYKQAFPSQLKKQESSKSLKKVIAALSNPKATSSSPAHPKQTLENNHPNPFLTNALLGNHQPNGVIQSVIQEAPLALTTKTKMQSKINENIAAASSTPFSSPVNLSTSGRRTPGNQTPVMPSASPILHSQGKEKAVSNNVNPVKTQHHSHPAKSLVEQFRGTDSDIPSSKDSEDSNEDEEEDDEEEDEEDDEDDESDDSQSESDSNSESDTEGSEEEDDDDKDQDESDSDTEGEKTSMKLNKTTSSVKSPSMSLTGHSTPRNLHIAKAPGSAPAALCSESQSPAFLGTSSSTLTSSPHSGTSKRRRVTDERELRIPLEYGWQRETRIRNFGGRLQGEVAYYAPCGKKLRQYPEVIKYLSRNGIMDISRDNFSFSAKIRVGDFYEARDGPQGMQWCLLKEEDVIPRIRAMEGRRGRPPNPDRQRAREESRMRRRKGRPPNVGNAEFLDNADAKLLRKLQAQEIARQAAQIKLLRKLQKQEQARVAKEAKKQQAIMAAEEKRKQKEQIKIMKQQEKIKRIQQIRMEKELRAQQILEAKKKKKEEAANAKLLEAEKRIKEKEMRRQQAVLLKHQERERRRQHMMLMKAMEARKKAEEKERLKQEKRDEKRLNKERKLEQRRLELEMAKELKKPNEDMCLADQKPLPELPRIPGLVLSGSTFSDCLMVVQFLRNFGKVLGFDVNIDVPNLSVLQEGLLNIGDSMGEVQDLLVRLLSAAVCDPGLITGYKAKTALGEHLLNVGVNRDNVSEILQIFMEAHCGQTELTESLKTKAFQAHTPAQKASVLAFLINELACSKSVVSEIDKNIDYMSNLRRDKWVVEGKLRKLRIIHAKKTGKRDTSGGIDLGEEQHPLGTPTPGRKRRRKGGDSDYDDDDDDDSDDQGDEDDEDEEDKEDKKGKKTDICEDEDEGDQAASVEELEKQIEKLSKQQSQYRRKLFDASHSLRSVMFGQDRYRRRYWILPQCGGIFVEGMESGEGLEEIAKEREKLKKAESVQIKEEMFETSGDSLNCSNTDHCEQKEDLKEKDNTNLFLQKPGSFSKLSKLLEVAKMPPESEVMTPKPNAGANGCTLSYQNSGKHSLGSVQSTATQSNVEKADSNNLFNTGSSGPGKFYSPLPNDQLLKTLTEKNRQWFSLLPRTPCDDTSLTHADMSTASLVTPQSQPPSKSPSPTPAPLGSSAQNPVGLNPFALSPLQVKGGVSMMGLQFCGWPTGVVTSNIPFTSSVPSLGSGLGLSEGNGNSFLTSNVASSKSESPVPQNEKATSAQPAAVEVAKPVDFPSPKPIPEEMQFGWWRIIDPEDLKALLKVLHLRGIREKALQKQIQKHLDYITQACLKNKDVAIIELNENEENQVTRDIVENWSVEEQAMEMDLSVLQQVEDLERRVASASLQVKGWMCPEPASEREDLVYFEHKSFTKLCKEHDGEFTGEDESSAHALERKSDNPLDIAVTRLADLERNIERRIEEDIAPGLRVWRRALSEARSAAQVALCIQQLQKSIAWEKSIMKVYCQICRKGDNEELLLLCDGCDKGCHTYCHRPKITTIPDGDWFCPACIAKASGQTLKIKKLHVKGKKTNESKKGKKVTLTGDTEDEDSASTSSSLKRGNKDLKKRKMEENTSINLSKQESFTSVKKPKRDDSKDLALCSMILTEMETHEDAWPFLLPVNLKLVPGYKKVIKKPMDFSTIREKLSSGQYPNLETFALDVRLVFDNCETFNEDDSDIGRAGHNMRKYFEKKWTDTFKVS
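Inhibition is scored as reduced AlphaScreen emission. The BAZ2B/b-H3(5-23)K14Ac complex (50 nM each) in PBS pH 7.4, 0.01% Tween-20 meets compound (up to 110 uM) for 30 min at RT before bead addition.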
G9a inh: blocks human histone lysine methyltransferase G9a; Q96KQ7; 8.8% of 350,000 active; Potency, µM (doses to about 102 µM), for inactives: at the highest dose activity, negative = inhibition, hits mostly inhibitors; G9a H3K9 monomethylation, AlphaScreen, 2 h; note: % is set by controls: 0 for no effect and ±100 for the full control effect; nearly all actives have a fitted effect of over 75% in size
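Methyltransferase reactions run at room temperature for 2 h (20 nM enzyme, 500 nM biotin-H3K9 peptide, 20 uM SAM) after a 15 min compound preincubation; product detected by AlphaScreen beads and anti-H3K9me1 antibody.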
L3MBTL1 inh: blocks human L3MBTL1 | 0.66% of 230,000 active | AlphaScreen L3MBTL1–H3K9me1 peptide binding | AID 485360 | Q9Y468 | Potency, µM (doses to about 57.1 µM), without a hit: top-dose activity, negative = inhibition, most hits filed as inhibitors; note: % is set by controls: 0 for no effect and ±100 for the full control effect; nearly all actives have a fitted effect of over 60% in size
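First, the protein-peptide complex forms for 30 min at room temperature (L3MBTL1 50 nM, biotinylated H3K9me1 peptide 75 nM). Next, compounds are pin-transferred and incubated 30 min. Finally, AlphaScreen beads are added and read after 30 min.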
JMJD2A Tudor: inhibitors of human JMJD2A Tudor domain. O75164. AlphaScreen JMJD2A-Tudor / H3K4me3 peptide binding. Potency, µM (titrated, usually from 114 µM), for inactives: top-dose activity change, negative = inhibition, usual class: inhibitors. 4.4% of 390,000 active; note: % is set by controls: 0 for no effect and ±100 for the full control effect; nearly all actives have a fitted effect of over 50% in size
HP1b binding inh: HP1-beta chromodomain-methylated histone interaction inhibition. P83916. AlphaScreen HP1-beta / biotin-H3K9me3 peptide binding. Potency, µM (highest dose often 114 µM), without a hit: at the highest dose activity change, negative = inhibition, hits mostly inhibitors. 0.56% of 390,000 active; note: nearly all actives have a fitted effect of over 70% in size
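Compound inhibition of the preformed complex between 50 nM HP1-beta and 50 nM biotinylated H3K9me3 peptide was read by AlphaScreen. Buffer was PBS pH 7.4 with 0.01% Tween-20. Incubations ran 30 min at room temperature, with 10 ug/mL donor/acceptor beads.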
* hit, by the source's call; [ ] = remark or other dose. Calls come from the whole dose curve; as a rule, active = well fitted curve in the direction sought with a large enough effect; inconclusive = small, poorly fitted or top-dose-only effect, or another doubt; inactive = no such curve, though single readings can be large; an effect the other way counts as inactive or inconclusive. Potency is the fitted concentration of half-maximal effect.

For CC(C)N(Cc1nccn1C)C(=O)CC1C(=O)NCCN1Cc1ccc(F)c(F)c1 (stereo not given) the results were Sfp PPTase inh -5.8%, BAZ2B inh -26.0%, G9a inh 39.8µM*, JMJD2A Tudor -6.2% and HP1b binding inh 24.6%.
`COC(=O)Cc1[nH]n(-c2nc3ccccc3s2)c(=O)c1C(C)=Nc1ccc(C)cc1` gave Sfp PPTase inh 56.2µM*, BAZ2B inh 39.8µM*, G9a inh 14.1µM*, L3MBTL1 inh 1.1%, JMJD2A Tudor 35.5µM* and HP1b binding inh 25.7%.
Screening COc1ccc(C2c3sc(=O)[nH]c3SC3C(=O)N(c4ccccc4)C(=O)C32)cc1 (stereo not given) returned Sfp PPTase inh -9.6%, BAZ2B inh inconclusive, G9a inh 8.91µM*, L3MBTL1 inh -10.3%, JMJD2A Tudor inconclusive and HP1b binding inh -14.9%.
For Cc1ccc(NC(=O)c2cc(NC(=O)c3ccccc3C(=O)O)ccc2N2CCCCC2)cc1 the results were Sfp PPTase inh -26.4%, BAZ2B inh inconclusive, G9a inh 14.1µM*, L3MBTL1 inh inconclusive, JMJD2A Tudor -21.7% and HP1b binding inh 14.1%.
For CC(C)=CCC/C(C)=C/CO/N=C1/C[C@@H](O)[C@@H](O)[C@@H]2[C@@H]3C(=O)N(Cc4ccccc4)C(=O)[C@H]3CC[C@H]12 the results were Sfp PPTase inh -4.6%.
`O=C(Nc1ccc(Cl)c(C(F)(F)F)c1)C1CCCN(S(=O)(=O)c2cccc3cccnc23)C1` (stereo not given) gave BAZ2B inh 7.2%, G9a inh -3.5%[59 µM], JMJD2A Tudor -15.1% and HP1b binding inh 30.7%.
Screening COc1ccccc1CN1CCN(C(CC(C)C)c2nnnn2Cc2cccs2)CC1 (stereo not given) returned Sfp PPTase inh 89.1µM*, BAZ2B inh -13.3%, G9a inh inconclusive, L3MBTL1 inh -7.6%, JMJD2A Tudor -13.8% and HP1b binding inh 26.4%.
For Cc1ccccc1NC(=O)CSc1ccsc1[N+](=O)[O-] the results were Sfp PPTase inh -9.6%, BAZ2B inh 39.8µM*, G9a inh inconclusive, L3MBTL1 inh 25.1µM*, JMJD2A Tudor 25.1µM* and HP1b binding inh inconclusive.
Screening CC1CN(S(=O)(=O)c2cccc(C(=O)Nc3ccc(S(=O)(=O)NC4=NCCCCC4)cc3)c2)CC(C)O1 (stereo not given) returned BAZ2B inh 0.5%, G9a inh 17.8µM*, L3MBTL1 inh 9.4%, JMJD2A Tudor -18.5% and HP1b binding inh 11.6%.
Cc1ccc2c(nc3s/c(=C\c4ccc(-c5ccccc5C(=O)O)o4)c(=O)n32)c1C was read as Sfp PPTase inh -10.4%, BAZ2B inh 56.2µM*, G9a inh 17.8µM*, JMJD2A Tudor inconclusive and HP1b binding inh -18.2%.
O=C(Nc1nnc(-c2ccc(F)cc2)o1)C1CCCN1S(=O)(=O)c1cccs1 (stereo not given) was read as BAZ2B inh 79.4µM*, G9a inh inconclusive, L3MBTL1 inh -3.5%, JMJD2A Tudor 44.7µM* and HP1b binding inh 34.9%.
`COc1ccc2nc(NC(=O)CSc3n[nH]c(N)n3)sc2c1` gave BAZ2B inh 6.0%, G9a inh 56.2µM*, L3MBTL1 inh -6.1%, JMJD2A Tudor -24.6% and HP1b binding inh 13.0%.
CC(=O)Nc1ccc2c(c1)nc1n2CCN(C2CCCCC2)C1 was read as Sfp PPTase inh 7.8%, BAZ2B inh inconclusive, G9a inh 10µM*, L3MBTL1 inh -5.3%, JMJD2A Tudor -29.2% and HP1b binding inh -3.2%.
Screening Cc1cc(C)cc(NC(=O)c2nccnc2C(=O)O)c1 returned Sfp PPTase inh inconclusive, BAZ2B inh inconclusive, G9a inh 25.1µM*, JMJD2A Tudor 79.4µM* and HP1b binding inh 6.4%.
`CCNc1nc(NCC)nc(SCCOC(=O)Nc2ccc(Cl)cc2Cl)n1` gave Sfp PPTase inh -7.5%, BAZ2B inh 5.7%, G9a inh 18.6%, L3MBTL1 inh -3.1%, JMJD2A Tudor -10.6% and HP1b binding inh 40.5%.
Screening COc1ccc2nc(SCC(=O)C(C)(C)C)[nH]c2c1 returned Sfp PPTase inh 39.8µM*, BAZ2B inh -10.9%, G9a inh 56.2µM*, L3MBTL1 inh 2.0%, JMJD2A Tudor -15.3% and HP1b binding inh 19.0%.
`CCCc1cc(C(=O)N2CCCC(C(=O)c3cc(C)c(OC)c(C)c3)C2)n(C)n1` (stereo not given) gave Sfp PPTase inh 2.6%, BAZ2B inh -32.1%, JMJD2A Tudor -4.1% and HP1b binding inh 19.4%.
O=C(CNC(=O)C1CCCC1)OC(C(=O)Nc1cc(C(F)(F)F)ccc1Cl)c1ccccc1 (stereo not given) was read as JMJD2A Tudor -11.0%.
Screening Cc1cc(C(=O)NNc2ccc(C(C)C)cc2)n(C(C)(C)C)n1 returned Sfp PPTase inh 8.3%, BAZ2B inh inconclusive, G9a inh 7.94µM*, JMJD2A Tudor inconclusive and HP1b binding inh 21.0%.
`O=C(COC(=O)c1cc(=O)[nH]c2ccccc12)Nc1ccccc1F` gave L3MBTL1 inh 3.6%, JMJD2A Tudor -10.3% and HP1b binding inh 1.1%.
`CCOCCn1ccc2c(OCC(=O)Nc3ccc(OC(F)(F)F)cc3)cccc2c1=O` gave BAZ2B inh -5.8%, G9a inh 2.5%[59 µM], JMJD2A Tudor -1.3% and HP1b binding inh 21.4%.
Screening N#CCSc1nc2[nH]ncc2c(=O)n1-c1ccccc1Br returned Sfp PPTase inh inconclusive, BAZ2B inh 30.4%, G9a inh 7.1%[59 µM], L3MBTL1 inh 8.0%, JMJD2A Tudor -6.5% and HP1b binding inh 26.7%.
For CC1Cc2ccccc2N1C(=S)Nc1cccc(S(=O)(=O)N(C)C)c1 (stereo not given) the results were Sfp PPTase inh -30.5%, BAZ2B inh -20.9%, G9a inh 39.8µM*, L3MBTL1 inh 7.4%, JMJD2A Tudor -34.9% and HP1b binding inh 13.6%.

High-throughput results as filed in PubChem.
